An excerpt weighted towards active compounds, which were near 3.2% of everything screened.
BRCT PPI green: blocks human BRCA1 BRCT binding to phosphopeptide, green readout. P38398. BRCA1 BRCT-phosphopeptide binding, green fluorescence polarization. Potency, µM (titrated, usually from 76.9 µM), hits mostly inhibitors. 75,000 tested, 0.05% active
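Fluorescence polarization: His-tagged BRCT (~35 kDa BRCA1 C-terminus, 250 nM) bound to 100 nM fluorescein-labeled phosphorylated 10-aa BACH1 peptide, pH 7.3 phosphate buffer with DTT and Tween 20. Compounds incubated 12 min at room temperature; inhibition read as lowered polarization.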
BRCT PPI red: inhibitors of human BRCA1 BRCT-phosphoprotein interaction (red fluorophore). BRCT-phosphopeptide binding, red fluorescence polarization. P38398. 75,000 tested, 0.03% active. AID 892. Potency, µM (top dose mostly 76.9 µM), actives largely listed as inhibitors
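Rhodamine-labelled pBACH1 10-mer (100 nM) bound to BRCT domain (100 nM) at pH 7.3; compounds incubated 12 min room temperature, polarization read. Free peptide defines full inhibition; unlabelled decapeptide titrated as control.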
DNA Pol III inh: inhibitors of bacterial DNA polymerase III holoenzyme. Potency, µM (series often up to 57.1 µM). 71,000 tested, 0.25% active. reconstituted DNA polymerase III holoenzyme replication, biochemical
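Reconstituted *E. coli* holoenzyme (0.35 nM Pol III, 1 nM beta, 154 nM SSB, 2 nM primase) was preincubated with compound for 15 min at RT. Synthesis on 1.4 nM ssM13Gori ran 35 min, then was stopped with PicoGreen/EDTA and read as dsDNA fluorescence.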
HEK293 cAMP ctrl: raises cAMP in parental HEK293 cells, TSHR agonist counter-screen. parental HEK293 CNG cAMP sensor, membrane potential fluorescence. Potency, µM (titrated, usually from 57.1 µM), actives largely listed as activators. 73,000 tested, 2.5% active. AID 938; also: nearly all actives have a fitted effect of over 55% in size
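Parental HEK 293 cells stably expressing a cAMP-gated CNG channel were loaded with membrane potential dye containing 100 uM RO 20-1724 for 60 min. Compound added for 30 min; depolarization read as fluorescence intensity at 590 nm.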
TSHR agonist: TSH receptor (human) agonism; P16473; HEK293-CNG-TSHR cells (CNG channel as cAMP sensor), membrane potential dye, cAMP; Potency, µM (doses to about 57.1 µM), most hits filed as activators; 73,000 tested, 0.48% active; AID 926; active = well fitted activation curve with a large enough effect in the main read-out, with a control signal flat, not every such curve was filed as active; inconclusive = small, poorly fitted or top-dose-only effect, or a change in a side signal; inactive = no such curve, though single readings can be large or run the other way; reference of the percent scale not stated here;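 also: the control signal comes from parental cells without the receptor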
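HEK 293 cells stably expressing TSHR and a cAMP-gated CNG channel; parental CNG-only cells as counterscreen. Cells preloaded 60 min with membrane potential dye plus 100 uM RO 20-1724, then compound 30 min; fluorescence read at 590 nm.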
TsaE inh: displaces an ADP probe from E. coli YjeE (TsaE); P0AF67; 71,000 tested, 0.05% active; Potency, µM; purified YjeE enzyme, qHTS inhibition assay
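Purified YjeE (10 uM) with BODIPY Texas Red-labeled ADP probe (2 uM); compounds pin-transferred, 15 min at room temperature. Binding inhibition read as decreased fluorescence polarization; ADP titration as control.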
Of the large screens only hits and unclear results are named; the others gave an inactive call. Unless noted, calls follow the shape of the dose curve; as a rule, active = well fitted curve in the direction sought with a large enough effect; inconclusive = small, poorly fitted or top-dose-only effect, or another doubt; inactive = no such curve, though single readings can be large; an effect the other way counts as inactive or inconclusive.

Cc1ccc(C)c(NC(=O)c2ccc3c(c2)N(Cc2ccc(F)cc2)C(=O)CS3=O)c1 (configuration not stated)	HEK293 cAMP ctrl 32µM, TSHR agonist inconclusive
O=C(Nc1ccc(CN2CCOCC2)cc1)c1ccc(-c2ccc(Br)cc2)o1	HEK293 cAMP ctrl 25µM, TSHR agonist inconclusive
Cc1cccc(-c2nnc3sc(-c4ccccc4C)nn23)c1	HEK293 cAMP ctrl 32µM, TSHR agonist inconclusive
Cc1cc(NC(=O)c2ccc(S(=O)(=O)N3CCCC3)cc2)nc2c1c(=O)oc1ccccc12	HEK293 cAMP ctrl inconclusive, TSHR agonist inconclusive
COC(=O)CSc1ncc(C#N)c(N)n1	none
COc1ccc2c(c1)c1ccccc1n2C	none
CC(=O)Nc1ccccc1OCC(=O)c1cc(C)n(Cc2cccs2)c1C	HEK293 cAMP ctrl 10µM, TSHR agonist inconclusive
O=C1CC(N2CCN(c3ccccc3Cl)CC2)C(=O)N1c1ccccc1 (configuration not stated)	none
CC(C)(C)NC(=O)NC(=O)COc1ccccn1	HEK293 cAMP ctrl 10µM, TSHR agonist inconclusive
Cc1cc(C)c(S(=O)(=O)Nc2ccccc2C(F)(F)F)c(C)c1	HEK293 cAMP ctrl 39.8µM, TSHR agonist inconclusive
c1ccc(-c2nnc3sc(-c4ccncc4)nn23)cc1	none
O=S(=O)(c1ccc(NC2CCCc3ccccc32)nc1)N1CCOCC1 (configuration not stated)	none
Cc1ccc(OCc2nc(C#N)c(NCc3ccc4c(c3)OCO4)o2)cc1	HEK293 cAMP ctrl 16µM, TSHR agonist inconclusive
CCn1c(SCC(=O)Nc2ccccc2C(=O)OC)nnc1-c1ccoc1C	HEK293 cAMP ctrl 32µM, TSHR agonist inconclusive
CCC(CC)C(=O)Nc1cccc(-c2nc3ccccc3o2)c1	TSHR agonist 6.31µM
c1cn(-c2ncnc3ccc(-c4ccoc4)cc23)cn1	none
O=C(CCSc1ccccc1)NCCN1CCOCC1	none
Cc1ccc(SCCC(=O)N2CCOCC2)cc1	none
Clc1c(CSc2nc3ccccc3o2)nc2sccn12	HEK293 cAMP ctrl 32µM, TSHR agonist inconclusive
Cc1ccc(C(=O)O)cc1[N+](=O)[O-]	HEK293 cAMP ctrl inconclusive, TSHR agonist inconclusive
c1ccc(-c2nnc3sc(-c4csc5c4CCCC5)nn23)cc1	HEK293 cAMP ctrl 25µM, TSHR agonist inconclusive
O=C(Nc1ccc(Br)cc1Cl)c1cnccn1	none (no result: DNA Pol III inh, TsaE inh)
O=C1Nc2ccc(S(=O)(=O)N3CCOCC3)c3cccc1c23	none
COC(=O)[C@@]1(Cc2ccccc2)[C@H]2c3cc(C(=O)N(C)C)n(CCF)c3C[C@H]2CN1C(=O)c1ccccc1	HEK293 cAMP ctrl 25µM, TSHR agonist inconclusive
Cc1nc2cnc(Oc3ccccc3)nc2n(Cc2cccs2)c1=O	HEK293 cAMP ctrl 16µM, TSHR agonist inconclusive
Cc1cc2oc(=O)cc(CN3CCN(Cc4ccc5c(c4)OCO5)CC3)c2cc1C	TSHR agonist 2.5µM
Cc1ccsc1-c1nc(CSCC(=O)N2CCN(c3ccccc3)CC2)c(C)o1	HEK293 cAMP ctrl inconclusive, TSHR agonist inconclusive
COC(=O)[C@@]1(Cc2ccc(F)cc2)[C@H]2c3cc(C(=O)N4CCCC4)n(Cc4cc(C)n(C)n4)c3C[C@H]2CN1C(=O)c1ccccc1	HEK293 cAMP ctrl 16µM, TSHR agonist inconclusive
O=C(O)c1ccccc1NS(=O)(=O)c1ccccc1F	none (no result: DNA Pol III inh, TsaE inh)
COC(=O)CCC(=O)Nc1ccc(NC(=O)CCC(=O)OC)cc1	none (no result: DNA Pol III inh, TsaE inh)
O=C(O)CSc1nnc(CNc2ccc(Cl)cc2)n1Cc1ccccc1	HEK293 cAMP ctrl 32µM, TSHR agonist inconclusive
COC(=O)c1ccc(NC(=O)c2ccc(CN3CCOCC3)cc2)cc1	none
CCC/C=C(\CCC)C(NC(=O)c1ccccc1)c1ccc(C(=O)OC)cc1 (configuration not stated)	HEK293 cAMP ctrl 3.2µM, TSHR agonist inconclusive
Cc1ccc2c(CN3CCN(Cc4ccc5c(c4)OCO5)CC3)cc(=O)oc2c1C	HEK293 cAMP ctrl inconclusive, TSHR agonist inconclusive
O=C(O)c1ccc(NCc2nc3cc4ccccc4cc3[nH]2)cc1	HEK293 cAMP ctrl inconclusive, TSHR agonist inconclusive
Cc1ccc2c(c1)N(CC(=O)c1cccc(Cl)c1)C(=O)C(C)O2 (configuration not stated)	HEK293 cAMP ctrl 20µM, TSHR agonist inconclusive
O=C(CCC(=O)OCC(F)(F)C(F)F)Nc1ccc(Cl)cc1	HEK293 cAMP ctrl 32µM, TSHR agonist inconclusive
CC(C)(C)c1cc(/C=C(\C#N)C(N)=S)cc(C(C)(C)C)c1O	HEK293 cAMP ctrl 3.2µM, TSHR agonist inconclusive
Cc1nc(Nc2ccncc2)c2oc3ccccc3c2n1	none
O=C(NCC1CC1)[C@@H]1C[C@H]1[C@@H](NP(=O)(c1ccccc1)c1ccccc1)c1ccccc1	HEK293 cAMP ctrl 13µM, TSHR agonist inconclusive
CCC(COC(=O)Nc1cccc(C)c1)NC(=O)OCC(C)C (configuration not stated)	HEK293 cAMP ctrl inconclusive, TSHR agonist inconclusive
CCn1c(CSc2nc3ccccc3s2)nc2ccccc21	HEK293 cAMP ctrl 4µM, TSHR agonist inconclusive
COC(=O)C1=C(C)N(C)C(C)=C(C(=O)OC)C1c1ccc(F)c(Br)c1	HEK293 cAMP ctrl 32µM, TSHR agonist inconclusive
Cc1ccc2ccccc2c1COC(=O)c1nonc1N	HEK293 cAMP ctrl 16µM, TSHR agonist inconclusive
CN(C)c1nc(N)c(C(=O)N=C(N)N)nc1Cl	HEK293 cAMP ctrl 25µM, TSHR agonist inconclusive
COc1ccc(-c2cc(C(=O)N3CCOCC3)c3cc(C)ccc3n2)cc1	none
CC(=O)C1(O)C(C)CC2C3CCC4CC(O)CCC4(C)C3=CCC21C (configuration not stated)	HEK293 cAMP ctrl 12.6µM, TSHR agonist inconclusive
COCC(C)n1c(C)cc(C(=O)COC(=O)c2c(C)nn(-c3ccccc3)c2C)c1C (configuration not stated)	HEK293 cAMP ctrl inconclusive, TSHR agonist inconclusive

Bioassay records: PubChem, National Center for Advancing Translational Sciences (NCATS)
